Values joined by “and” are separate entries in the source; they are usually repeats but may differ in a detail not shown here. Identical values can stand only once. Results filed as inconclusive are left out. Active and inactive are the calls of the source. Unless noted, the call rests on the fitted dose curve; in most records, active means well fitted curve in the direction sought with a large enough effect; inconclusive means small, poorly fitted or top-dose-only effect, or another doubt; inactive means no such curve, though single readings can be large; an effect the other way counts as inactive or inconclusive.
Legend:
[1] = Cell Viability - MRC5 (AID 434; calls by dose curve;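 further: potency means the concentration at half of the fitted maximal effect; cells exposed to compound for 40 hours at 37 °C; potency reflects cytotoxicity seen as loss of intracellular ATP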); details: MRC5 lung fibroblast viability, qHTS
In short: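 ATP luminescence read-out (CellTiter-Glo, 20 min RT) after 40 hr, 37 °C compound exposure of 1500 MRC5 cells/well. Data normalized to DMSO (basal) and 100 uM tamoxifen (100% inhibition); AC50 from standard Hill equation.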

[2] = target: Mitogen-activated protein kinase 10 (Mus musculus) (UniProt Q61831); test: JNK3 AlphaScreen Assay (AID 530; active means well fitted curve in either direction with a large enough effect, not every such curve was filed as active;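 further: kinase came from lysate of stimulated human HepG2 cells; signal reports phosphorylation of biotinylated GST-cJun 1-79 at Ser73 with 10 µM ATP; on the % scale 0 is the no-effect control and ±100 the full control effect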); details: JNK3 lysate, c-Jun phosphorylation; series mostly up to 57.1 µM
In short: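 Activity was read by AlphaScreen after JNK3-containing HepG2 lysate (cytokine pre-activated) phosphorylated biotinylated GST-cJun with 10 uM ATP at room temperature. Phospho-Ser73 cJun antibody with Protein-A acceptor beads provided detection.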

[3] = Cell Viability - HUV-EC-C (AID 542); details: HUV-EC-C endothelial cell viability, qHTS; series mostly up to 92.2 µM;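 further: cells exposed to compound for 40 hours; on the % scale 0 is the no-effect control and ±100 the full control effect; nearly all actives have a fitted effect of over 35% in size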
In short: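 Cells were seeded at 1000 per well and incubated 5 hr at 37 °C before compound addition. After 40 hr at 37 °C, CellTiter-Glo reagent was added for 20 min and luminescence read. AC50 values came from Hill-equation modelling.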

[4] = Cell Viability - Mesenchymal (AID 546); details: mesenchymal cells viability, qHTS; series mostly up to 91.7 µM;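 further: cells exposed to compound for 40 hours before reading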
In short: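 Human renal mesenchymal cells (glomerulus-derived), 1000 cells/well, 5 hr 37 °C pre-incubation; compound 40 hr, 37 °C; CellTiter-Glo, 20 min RT; luminescence; AC50 via Hill equation.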

[5] = Cellular Toxicity (caspase-3) HepG2 (AID 654); details: HepG2 caspase-3 activation, luminescence, 0% = DMSO only, 100% = tamoxifen; series mostly up to 92.2 µM;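 further: cells exposed to compound for 16 hours before reading; 0% = DMSO alone and 100% = caspase signal from 100 µM tamoxifen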
In short: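 Caspase 3/7 activation in HepG2 is measured as rising luminescence after a 16 hr treatment at 37 °C. Values are scaled between DMSO basal and 100 uM tamoxifen, and AC50 is fitted with the Hill equation.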

[6] = Cellular Toxicity (caspase-3) Jurkat (AID 655); details: Jurkat caspase-3 activation, luminescence; caspase-3 activation: at 92.2 µM (top of the series), DMSO = 0%, tamoxifen = 100%;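 further: cells exposed to compound for 16 h at 37 °C before reading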
In short: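 Jurkat cells (5000/well) in complete medium exposed 16 h at 37 C; caspase-3/7 activity read by Caspase-Glo luminescence after 20 min at room temperature. Normalized to DMSO and 100 uM tamoxifen; AC50 from Hill fits.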

[7] = Cellular Toxicity (caspase-3) BJ (AID 658); details: BJ fibroblasts, luminescence, normalized: DMSO 0%, staurosporine 100%; series mostly up to 91.7 µM
In short: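 qHTS, BJ fibroblasts, 1000 cells/well; 5 hr preincubation, 16 hr compound, 37 °C; Caspase-Glo 3/7 reagent, 1 hr RT; luminescence. DMSO = 0%, 10 uM staurosporine = 100%. Hill-equation AC50.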

[8] = Cellular Toxicity (caspase-3) SK-N-SH (AID 661); details: SK-N-SH caspase-3 activation, qHTS; series mostly up to 91.7 µM
In short: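 Cells were seeded and incubated 5 hr at 37 °C, dosed with compound over a concentration range for 16 hr, then given Caspase-Glo 3/7 reagent for 1 hr at room temperature before luminescence reading.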

[9] = Cellular Toxicity (caspase-3) H-4-II-E (AID 663); details: H-4-II-E rat hepatoma; Potency: caspase-3 activation; series mostly up to 92.2 µM;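 further: cells exposed to compound for 16 hr before readout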
In short: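 H-4-II-E rat hepatoma, 1500 cells/well, 5 hr settle at 37 °C; compound 16 hr, 37 °C, complete medium; Caspase-Glo 3/7, 20 min RT; luminescence. DMSO = 0%, 100 uM tamoxifen = 100%; Hill-equation AC50.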

[10] = Cellular Toxicity (caspase-3) Hek293 (AID 664); details: HEK293 caspase-3 activation, DMSO = 0%, 100 µM tamoxifen = 100%; at 92.2 µM (top of the series);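 further: cells exposed to compound for 16 h at 37 °C before readout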
In short: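 qHTS, HEK293 (human embryonic kidney), 16 h cpd exposure in complete medium. Caspase-3/7 activation = luminescence increase; normalized to DMSO/100 uM tamoxifen; Hill-fit AC50.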

[11] = MultiTox-Fluor Cytotoxicity Assay - LYMP1-003 - Dead Cells (AID 961); details: LYMP1-003 lymphoblastoid cells, dead-cell protease fluorescence; series mostly up to 92.2 µM; further: nearly all actives have a fitted effect of over 70% in size
In short: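 Dead-cell protease release, detected as bis-AAF-R110 fluorescence at 485/520 nm, was measured in LYMP1-003 cells after 16 h compound treatment at 37 C. AC50 values came from Hill-modeled qHTS curves normalized to DMSO (0%) and 15 uM tetraoctylammonium bromide (100%).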

[12] = MultiTox-Fluor Cytotoxicity Assay - LYMP1-003 - Live Cells (AID 962); details: LYMP1-003 lymphoblastoid cells, MultiTox-Fluor live-cell protease fluorescence; series mostly up to 92.2 µM;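 further: cells exposed to compound for 16 hours at 37 °C; 0% = DMSO only and full loss = 92 µM tetraoctylammonium bromide; cytotoxic hits lower the live-cell protease signal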
In short: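 Acute cytotoxicity is scored as a drop in live-cell protease activity in human lymphoblastoid LYMP1-003 cells after 16 hr compound exposure at 37 C. AC50 values come from Hill-equation modelling of concentration-response data.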

[13] = target: Peroxisome proliferator-activated receptor gamma (Homo sapiens) (UniProt P37231); test: qHTS assay for small molecule agonists of peroxisome proliferator-activated receptor gamma signaling (AID 588536; active means well fitted curve in the direction sought with a large enough effect in the signal ratio, with a control signal flat, not every such curve was filed as active; the % refers to the signal ratio;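 further: 0% = DMSO basal wells and 100% = rosiglitazone at 2 µM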); details: HEK293 PPARg-UAS-bla, beta-lactamase ratio, 16 h, percent of rosiglitazone response, DMSO as zero; series mostly up to 76.7 µM
In short: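 This is an agonist-mode beta-lactamase reporter assay in HEK293 PPAR-gamma-UAS-bla cells with 1% charcoal/dextran FBS. Compound titrations ran 16 h at 37 C before CCF4 detection. EC50 and efficacy are Hill fits scaled to 2 uM rosiglitazone (100%) and DMSO basal.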

[14] = qHTS assay for cell viability of the p53RE-bla HCT-116 cell line (AID 743292); details: p53RE-bla HCT-116 viability, ATP luminescence, 16 h; series mostly up to 95 µM; further: on the % scale 0 is the no-effect control and ±100 the full control effect; nearly all actives have a fitted effect of over 55% in size
In short: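 Quantitative high-throughput format: compounds in DMSO were pinned onto p53RE-bla HCT-116 cells (4,000/well) and incubated 16 h at 37 C. Total intracellular ATP, read by CellTiter-Glo luminescence, reflects viable cell number.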

[15] = target: Nuclear receptor subfamily 1 group I member 2 (Rattus norvegicus) (UniProt Q9R1A7); test: qHTS assay for small molecule activators of the rat pregnane X receptor (rPXR) signaling pathway (AID 651751; call rule not given here; further: 0% is about no effect); details: rPXR reporter cells, luciferase (One-Glo), 24 h
[16] = Cellular Toxicity (caspase-3) N2a (AID 665); details: N2a cells, luminescence, normalized: DMSO 0%, 10 µM staurosporine 100%; series mostly up to 92.2 µM;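 further: compound exposure lasted 16 h at 37 °C before readout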
In short: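 Caspase-3/7 activation, measured as increased luminescence from aminoluciferin release, is quantified in mouse N2a cells exposed to compounds for 16 h. Values are normalized to DMSO and 10 uM staurosporine, with AC50 derived by Hill modelling.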

[17] = Cellular Toxicity (caspase-3) Renal Proximal Tubule (AID 667); details: renal proximal tubule cells; series mostly up to 91.7 µM;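 further: cells exposed to compound for 16 hours at 37 °C before detection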
In short: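 Freshly isolated primary rat kidney proximal tubule cells, 1000/well, treated 16 hr at 37 °C, then Caspase-Glo 3/7 luminescence after 1 hr. Normalized to DMSO and 10 uM staurosporine; AC50 from Hill fit.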

[18] = Cell Viability - LYMP2-013 (AID 970); details: LYMP2-013 lymphoblastoid cells viability; series mostly up to 92.2 µM;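 further: cells exposed to compound for 24 h at 37 °C; 0% = DMSO only and full inhibition = tetraoctylammonium bromide control; nearly all actives have a fitted effect of over 55% in size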
In short: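 Cytotoxicity is scored as a concentration-dependent drop in intracellular ATP in human lymphoblastoid cells after 24 hr compound exposure at 37 C. ATP is quantified by luciferase luminescence, and AC50 values come from Hill-equation modeling.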

[19] = qHTS assay for cell viability of HEK293 cells (AID 743288); details: ATP luminescence (CellTiter-Glo), 18 h, stronger effect = lower value; further: on the % scale 0 is the no-effect control and ±100 the full control effect; nearly all actives have a fitted effect of over 50% in size
In short: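 Steps: plate 2,000 parental HEK293 cells per well; incubate ≥5 h, 37 C; add compounds in DMSO; incubate 18 h, 37 C; add CellTiter-Glo; wait 30 min at room temperature; read luminescence.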

[20] = qHTS assay for environmental chemicals that activate the Aryl hydrocarbon Receptor (AhR) signaling pathway (AID 651777); details: 1A2-DRE human hepatoma cells, luciferase, 24 h; activation: stronger effect = higher value; further: % of control where 0% means no effect; nearly all actives have a fitted effect of over 15% in size
In short: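 AhR activation is scored as a rise in luciferase from a stable DRE–CYP1A2 promoter construct in human hepatoma cells. Treatment lasts 24 hr at 37 C; detection uses One-Glo after 30 min at room temperature.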

Sequence of Nuclear receptor subfamily 1 group I member 2 (Rattus norvegicus) (Q9R1A7 whole entry, looked up): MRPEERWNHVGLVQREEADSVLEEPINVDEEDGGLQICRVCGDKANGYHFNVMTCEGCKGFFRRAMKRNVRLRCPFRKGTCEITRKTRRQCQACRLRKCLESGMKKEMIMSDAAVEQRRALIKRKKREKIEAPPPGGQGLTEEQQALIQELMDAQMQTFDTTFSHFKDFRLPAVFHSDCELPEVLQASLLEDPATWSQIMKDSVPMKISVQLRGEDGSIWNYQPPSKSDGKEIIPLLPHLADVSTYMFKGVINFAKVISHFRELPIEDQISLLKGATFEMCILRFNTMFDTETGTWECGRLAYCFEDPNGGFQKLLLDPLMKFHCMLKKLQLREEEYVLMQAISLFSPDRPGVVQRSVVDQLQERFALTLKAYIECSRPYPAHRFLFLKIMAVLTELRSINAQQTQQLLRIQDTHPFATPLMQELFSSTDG
Sequence of Peroxisome proliferator-activated receptor gamma (Homo sapiens) (P37231 whole entry, looked up): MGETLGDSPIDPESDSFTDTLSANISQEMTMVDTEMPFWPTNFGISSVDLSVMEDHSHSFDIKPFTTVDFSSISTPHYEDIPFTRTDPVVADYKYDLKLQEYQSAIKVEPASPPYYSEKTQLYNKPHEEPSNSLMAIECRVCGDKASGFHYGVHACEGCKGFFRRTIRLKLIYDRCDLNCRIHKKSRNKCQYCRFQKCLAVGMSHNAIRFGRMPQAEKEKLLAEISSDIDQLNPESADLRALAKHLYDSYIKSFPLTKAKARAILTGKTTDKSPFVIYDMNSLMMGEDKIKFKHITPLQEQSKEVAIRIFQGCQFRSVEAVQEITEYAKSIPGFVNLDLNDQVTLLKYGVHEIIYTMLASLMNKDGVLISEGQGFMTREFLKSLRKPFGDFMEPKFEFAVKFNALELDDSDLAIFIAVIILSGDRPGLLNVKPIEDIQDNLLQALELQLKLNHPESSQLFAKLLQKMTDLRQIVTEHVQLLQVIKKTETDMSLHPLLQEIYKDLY

[N-]=[N+]=[N-]
inactive: Potency [1] > 92 µM | Potency [2] | Potency [3] | Potency [4] | outcome [5] | caspase-3 activation [6] 1.16% | outcome [7] | Potency [8] | Potency [9] | caspase-3 activation [10] -2.5% | Potency [11] | outcome [12] | outcome [13] | Potency [14] | max response [15] -8.68%

Nc1ccc(Cl)c(Cl)c1
inactive: Potency [2] | Potency [3] | Potency [4] | outcome [5] | caspase-3 activation [6] 0.952% | outcome [7] | Potency [8] | Potency [9] | caspase-3 activation [10] 0.307% | outcome [16] | outcome [17] | Potency [11] | outcome [12] | Potency [18] | outcome [13] | max response [19] -1.26% | Potency [14] | max response [15] 0.573%

CC(C)CON=O
inactive: Potency [1] > 92 µM | Potency [3] | Potency [4] | caspase-3 activation [6] -1.62% | Potency [9] | caspase-3 activation [10] 0.719% | outcome [16] | outcome [17] | outcome [12] | Potency [18] | outcome [13] | activation [20] 1.53% | max response [19] -12.6% | max response [15] 4.86%

Cc1cc(Cl)ccc1O
inactive: Potency [2] | Potency [3] | outcome [5] | caspase-3 activation [6] 4.09% | outcome [7] | Potency [8] | Potency [9] | caspase-3 activation [10] 0.112% | outcome [16] | outcome [17] | Potency [11] | outcome [13] | activation [20] 0.484% | max response [19] -5.93% | Potency [14] | max response [15] -0.864%

CCOS(C)(=O)=O
inactive: Potency [3] | Potency [4] | outcome [5] | caspase-3 activation [6] 0.622% | outcome [7] | Potency [8] | Potency [9] | caspase-3 activation [10] -3.11% | outcome [16] | outcome [17] | Potency [11] | outcome [12] | Potency [18] | outcome [13] | activation [20] 0.384% | max response [19] -14.8% | Potency [14] | max response [15] 1.86%

ClC=CCl
inactive: Potency [2] | Potency [4] | caspase-3 activation [6] 1.45% | outcome [7] | Potency [8] | caspase-3 activation [10] -1.83% | outcome [16] | Potency [11] | Potency [18] | activation [20] 0.329% | max response [19] -11.1% | Potency [14] | max response [15] -4.21%

BrC(Br)Br
inactive: Potency [1] > 92 µM | Potency [3] | Potency [4] | outcome [5] | caspase-3 activation [6] -0.161% | Potency [8] | Potency [9] | caspase-3 activation [10] -0.311% | outcome [17] | Potency [11] | outcome [12] | Potency [18] | outcome [13] | activation [20] 2.01% | max response [19] -3.11% | max response [15] 0.0785%

Oc1cc(Cl)cc(Cl)c1
inactive: Potency [1] > 92 µM | Potency [2] | Potency [3] | Potency [4] | outcome [5] | caspase-3 activation [6] -0.202% | outcome [7] | Potency [8] | Potency [9] | caspase-3 activation [10] -1.48% | outcome [17] | Potency [11] | outcome [12] | Potency [18] | outcome [13] | activation [20] 1.21% | max response [19] 3.49% | max response [15] 0.776%

Nc1c(Cl)cc([N+](=O)[O-])cc1Cl
inactive: Potency [2] | Potency [4] | outcome [5] | caspase-3 activation [6] 3.21% | outcome [7] | Potency [8] | Potency [9] | caspase-3 activation [10] 6.24% | outcome [16] | outcome [17] | Potency [11] | outcome [12] | Potency [18] | outcome [13] | activation [20] -0.0582% and 1.9% | max response [19] 7.25% and -11.8% | Potency [14]

C=CCBr
inactive: Potency [2] | Potency [3] | outcome [5] | caspase-3 activation [6] -0.133% | outcome [7] | Potency [9] | caspase-3 activation [10] 1.99% | Potency [11] | Potency [18] | max response [19] -2.53% | Potency [14] | max response [15] 1.14%

O=C(O)C(Cl)(Cl)Br
inactive: Potency [2] | Potency [4] | outcome [5] | caspase-3 activation [6] 1.43% | outcome [7] | Potency [8] | Potency [9] | caspase-3 activation [10] 1.91% | outcome [16] | Potency [11] | outcome [12] | outcome [13] | activation [20] 0.0306% | max response [19] 5.15% | Potency [14] | max response [15] 3.3%

C=CCCC#N
inactive: Potency [1] > 92 µM | outcome [5] | caspase-3 activation [6] -1.73% | outcome [7] | Potency [8] | Potency [9] | caspase-3 activation [10] -0.209% | outcome [17] | Potency [11] | outcome [12] | Potency [18] | outcome [13] | max response [19] -20.1% | Potency [14] | max response [15] -6.54%

CCCCCOC(=O)c1ccccc1C(=O)OCCCCC
inactive: Potency [3] | Potency [4] | outcome [5] | caspase-3 activation [6] 0.132% | outcome [7] | Potency [8] | Potency [9] | caspase-3 activation [10] 3.92% | outcome [16] | outcome [17] | outcome [12] | Potency [18] | outcome [13] | activation [20] 0.174% and 4.48% | max response [19] 4.12% and -1.01% | Potency [14] | max response [15] 4.64% and 1.43%

ClCc1ccccc1
inactive: Potency [1] > 92 µM | Potency [3] | outcome [5] | outcome [7] | Potency [8] | Potency [9] | outcome [16] | outcome [17] | Potency [11] | outcome [12] | Potency [18] | outcome [13] | max response [19] -10.4% | Potency [14] | max response [15] -2.08%

Reference: PubChem BioAssay (NCATS)
